From PubChem BioAssay
PP5 inh = inhibitors of human protein phosphatase 5 (PP5); P53041; purified PP5c, OMFP substrate fluorescence; inhibition, % at 6.7 µM; hit rate 0.18% among 320,000;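 active = inhibition above the campaign's mean inhibition across all tested compounds plus 3 SD, cut at about 9.5% in these data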;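 also: 0% = DMSO only and 100% = 100 µM cantharidin control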
Target sequence (P53041 whole entry, looked up): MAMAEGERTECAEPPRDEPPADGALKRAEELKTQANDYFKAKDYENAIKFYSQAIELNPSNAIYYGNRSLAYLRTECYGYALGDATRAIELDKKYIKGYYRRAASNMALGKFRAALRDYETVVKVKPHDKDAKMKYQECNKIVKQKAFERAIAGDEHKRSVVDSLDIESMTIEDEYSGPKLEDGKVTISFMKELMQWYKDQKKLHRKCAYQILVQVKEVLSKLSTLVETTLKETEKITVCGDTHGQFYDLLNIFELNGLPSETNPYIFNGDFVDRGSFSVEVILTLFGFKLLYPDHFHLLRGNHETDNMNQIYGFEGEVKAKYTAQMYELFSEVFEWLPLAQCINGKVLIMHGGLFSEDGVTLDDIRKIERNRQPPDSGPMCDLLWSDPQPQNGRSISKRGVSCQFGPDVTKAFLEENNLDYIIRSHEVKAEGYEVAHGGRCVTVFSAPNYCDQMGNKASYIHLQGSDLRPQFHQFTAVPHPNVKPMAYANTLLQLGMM
MsrA inhibitor = inhibits bovine methionine sulfoxide reductase A | purified bovine MsrA, absorbance read-out | hit rate 0.75% among 360,000 | inhibition, % at 15.5 µM;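 also: 0% = vehicle wells with enzyme and 100% = reference inhibitor wells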
EBNA-1 inh = blocks EBNA-1 binding to DNA; EBNA-1 DNA binding, fluorescence polarization; inhibition, % at 14.8 µM; hit rate 0.34% among 300,000; in the data active = inhibition above about 28%
PP1 counter = blocks human PP1-alpha phosphatase, a PP5 counter-screen; AID 2235; purified PP1alpha, OMFP fluorescence; hit rate 0.9% among 320,000; P62136; inhibition, % at 6.7 µM;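 active = inhibition above the mean inhibition of all tested compounds plus 3 SD, computed separately for each screening campaign, cut at about 15% in these data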
ZTA counter = ZTA (EBV) inhibition in EBNA-1 counter-screen; P03206; ZTA-DNA binding, fluorescence polarization; inhibition, % at 11 µM; hit rate 0.15% among 320,000; AID 2234; in the data active = inhibition above about 33%
bovine MsrA act = activates bovine MsrA enzyme; purified bovine MsrA, absorbance read-out; activation, % at 10.6 µM; hit rate 0.3% among 360,000; in the data active = activation above about 7.5%;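 also: 0% = vehicle and 100% = reference activator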
MsrA inh confirm = bovine MsrA inhibition, confirmed; inhibition, % at 15.5 µM; AID 651822; shares compounds with MsrA inhibitor; hit rate 41% among 2,300; purified bovine MsrA, absorbance read-out;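 also: coupled to thioredoxin reductase with NADPH and selenocystamine and DMSO as substrate; 0% = vehicle only and 100% = full effect of reference inhibitor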
Numbers without * were called inactive; · = no result given. Hits are enriched below; roughly 2.3% of the tested compounds scored in any of these assays. Rule as the data show it, unless noted: active = inhibition above about 4.5%; inactive = the rest.

SMILES	PP5 inh	MsrA inhibitor	EBNA-1 inh	PP1 counter	ZTA counter	bovine MsrA act	MsrA inh confirm
Cc1oc(C(C)(C)C)c(CN2CCOCC2)c1C(=O)O	-0.7	1.0	2.3	-1.0	7.3	-3.0	·
CCOC(=O)C1CCCN(Cc2ccc(OC)c(OCc3ccccc3)c2)C1 (configuration not stated)	1.4	0.1	7.3	3.9	1.7	-1.1	·
CC(C)NC(=O)c1cc(-c2cccs2)nc2ccccc12	0.4	3.2	-6.0	1.4	-4.9	-1.1	·
CCOC(=O)C(/C=C(\C#N)C(=O)OCC)=C(/N)N1CCN(c2ccc(OC)cc2)CC1	2.7	5.9*	1.1	2.3	-4.7	-9.1	8.2*
O=c1cnn(-c2ccccc2)c(-c2ccccc2)c1	2.5	12.5*	3.5	-3.7	-4.0	-4.5	9.5*
CCN1CCN(c2nc3ccccc3nc2NS(=O)(=O)c2ccc(NC(C)=O)cc2)CC1	-2.4	4.7*	5.1	-3.5	-14.6	-11.9	2.2
CCCCn1c(N)c(N(CC(C)C)C(=O)COC(=O)C2(c3ccccc3)CC2)c(=O)[nH]c1=O	-1.5	-0.5	7.5	-3.9	-5.1	-0.3	·
CN(C)/C=C1\N=C(c2ccccc2)OC1=O	-2.4	8.9*	4.1	0.2	-8.1	-11.0	6.0*
COc1cc2oc(-c3ccc(O)cc3)cc(=O)c2c(OC)c1O	·	7.1*	·	·	·	-5.0	3.3
C=CCc1c(C)nc(C)nc1N/N=C/c1ccccc1	0.8	4.7*	-2.1	0.1	9.5	-3.5	4.8*
CC(=O)Nc1cc(OC(C)=O)c2nonc2c1OC(C)=O	8.2	28.5*	6.6	59.6*	69.7*	5.3	-0.6
O=[N+]([O-])c1cccc(-c2ccc(C(=S)N3CCOCC3)o2)c1	1.1	5.1*	-2.6	4.2	-10.3	-7.4	5.6*
CCN(CC)CCn1c(-c2ccccc2)nc(=S)c2c1CC(C)(C)OC2	-8.0	6.3*	-14.8	-7.5	1.5	-5.8	4.2
O=C(O)CCNC(=O)/C(=C/C=C/c1ccccc1)NC(=O)c1ccccc1	2.8	5.5*	-11.6	-4.1	-10.4	-5.4	3.2
CCOc1ccc(C(O)c2nccn2Cc2ccccc2)cc1 (configuration not stated)	0.4	8.8*	-1.6	-1.1	13.2	-7.8	4.5
Cc1ccc2nc(/C(C#N)=N/O)[nH]c2c1	2.3	5.1*	1.2	1.6	-1.0	-6.4	3.3
COc1ccccc1S(=O)(=O)N(C)C[C@H]1Oc2cc(Br)ccc2S(=O)(=O)N([C@H](C)CO)C[C@H]1C	·	5.6*	·	·	·	·	0.5
O=C1CCC(=O)N1c1nc2nc(-c3ccccc3)cc(-c3ccccc3)n2n1	-2.4	4.7*	7.1	-4.1	-9.2	-8.1	1.9
CSc1ccc(/C=N/n2nnnc2N)cc1	0.3	5.3*	2.9	0.2	4.1	-5.5	5.2*
CC(C)(C)C(=O)c1c(N)[nH]c(C(=O)c2ccccc2)c1-c1ccc([N+](=O)[O-])cc1	·	0.2	·	·	·	·	·
CCOc1ncccc1C(=O)N(C)CC(=O)Nc1ccccc1SC	0.3	-0.9	-3.4	2.6	-14.2	-2.1	·
CO/N=C/C(C#N)=C/c1ccc(OC)c(OC)c1	-1.0	5.1*	6.8	-2.3	8.1	-3.6	3.0
CCc1c(C)nc2ncnn2c1Nc1ccc(C(C)=O)cc1	-1.7	5.3*	6.8	-6.8	8.1	-4.5	4.3
CCOc1ccccc1NC(=S)NC(=O)C1CC1	0.7	7.4*	-0.9	3.2	2.9	0.8	7.2*
COc1ccc(S(=O)(=O)CC(=O)Nc2ccccc2Cl)cc1	2.8	2.5	-6.8	-2.8	5.4	-11.1	·
SMILES	PP5 inh	MsrA inhibitor	EBNA-1 inh	PP1 counter	ZTA counter	bovine MsrA act	MsrA inh confirm
Cc1cccc(N=c2oc3cc(O)ccc3cc2C(N)=O)c1	2.9	8.0*	0.1	3.1	12.3	0.2	10.0*
CC(=O)c1cc2cccc(OC3(C)CCN(Cc4ccc(-c5ccccn5)cc4)C3)c2o1 (configuration not stated)	·	-1.0	·	·	·	-1.0	·
CCOC(=O)C1CCN(C(=O)c2c(C)oc3c2C(=O)c2ccccc2C3=O)CC1	1.6	9.3*	-1.1	-1.6	-0.6	2.0	13.7*
COc1ccccc1NC(=O)CN(c1ccccc1)S(=O)(=O)c1ccccc1	5.7	-1.2	9.3	2.5	10.5	-12.8	·
C#CCOCCOCCOCCNc1nc(N2CCN(C(=O)CCCCCCCCCCNC(=O)[C@H](CCC(=O)O)n3cc(CCCCCN)nn3)CC2)nc(N2CCN(C(=O)CCCCCCCCCCNC(=O)[C@@H]([C@H](C)O)n3cc(C)nn3)CC2)n1	2.5	·	-8.7	4.0	-9.9	-0.7	·
CCN1CCCC1CNC(=O)Cn1nc(C)n2c(cc3cc(F)ccc32)c1=O (configuration not stated)	-1.4	25.0*	-8.5	-4.3	2.1	-7.9	0.4
CCOc1ccc(-c2nnc(-c3ccncc3)o2)cc1OCC	-0.5	4.9*	-8.1	-3.5	-3.3	-3.6	1.7
O=C1CS/C(=N/N=C/c2ccc(OS(=O)(=O)c3ccccc3)cc2)N1	0.2	3.0	3.7	-0.6	13.2	-2.0	·
C/C(CCC(C)C)=N\Nc1ccc(S(N)(=O)=O)cc1[N+](=O)[O-]	-1.4	10.3*	8.0	-3.8	27.4	-12.6	7.8*
O=C1N/C(=N\N=C\c2cccs2)SC1Cc1ccc(Cl)cc1 (configuration not stated)	-0.6	-0.3	6.5	-1.2	8.9	-4.0	·
O=c1c2ccccc2nc(/C=C/c2c[nH]c3ccccc23)n1CCO	-1.3	5.0*	-8.0	5.4	-2.6	-1.2	2.7
CCCOc1ccc(/C=N/NC(=O)C(=O)Nc2ccccn2)cc1	-2.7	1.0	19.7	1.6	5.7	-2.0	·
COc1ccc(-c2cc3c(=O)n(CC(=O)NCCN4CCCC4)nc(C)n3n2)cc1	1.3	-1.1	1.3	2.0	0.3	-0.1	·
O=C(c1ccccc1)c1ccc(O)cc1O	-1.0	5.6*	11.0	1.1	3.8	-6.4	2.5
Cc1ccc(NC(=O)Nc2c(Cl)cccc2Cl)cn1	2.2	0.8	-18.3	6.7	0.9	-1.4	·
CN(C(=O)COC(=O)c1ccc2c(c1)OCCO2)C1CCCCC1	·	-0.2	·	·	·	-1.7	·
Cc1cccc(NC(=O)CSCC(=O)NCc2ccco2)c1	1.3	-0.7	2.7	-1.7	-15.0	-5.4	·
O=C(CCN1C(=O)S/C(=C\c2ccccc2)C1=O)Nc1ccc(O)cc1C(=O)O	1.2	4.8*	-13.6	-3.0	6.5	-3.9	4.5
Cc1ccsc1/C=N/NC(=O)c1ccc(Cn2cc(Br)cn2)o1	-1.2	4.7*	-3.3	-0.7	-5.9	-2.2	3.9
COC(=O)c1[nH]c2c(c1C(=O)OC)CCc1ccccc1-2	2.7	5.6*	-20.1	0.5	4.8	5.2	1.3
COc1cc(/C=N/NC(=O)C(=O)Nc2ccccn2)ccc1O	1.1	5.3*	4.7	-2.4	-1.7	-3.8	5.0*
CC1(C)CC(=O)C=C(Nc2ccc(S(N)(=O)=O)cc2)C1	1.7	4.9*	-5.4	-3.9	-4.8	-6.9	2.9
O=C(N/N=C/C(Cl)=C/c1ccc([N+](=O)[O-])cc1)C(=O)Nc1ccccc1C(=O)O	0.2	7.5*	15.0	12.1	-3.3	-3.9	3.5
O=[N+]([O-])C1C(c2ccccc2)=NOC1c1ccccc1O (configuration not stated)	0.7	1.9	1.4	3.5	-10.1	-3.5	·
CCCOc1ccc(C(=O)NC(=S)N2CCN(c3cc4c(cc3F)c(=O)c(C(=O)O)cn4CC)CC2)cc1	-0.1	-0.8	-11.4	4.8	-10.9	0.7	·
Fc1ccccc1Nc1n[nH]c(=S)s1	-0.1	0.7	-3.0	-4.1	10.6	-1.7	·
